Laboratory results published in PubChem BioAssay (NCI).
The panel holds about 79,000 compounds, 15% with a hit somewhere; the sample as a whole holds those more often. Activity calls are given as the source filed them. No stated cut-off is given here; in the data, active means growth inhibition above about 70%; inactive means the rest.

Assay: NCI Yeast Anticancer Drug Screen. Data for the cln2 rad14 strain (AID 165);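 further: 0% = growth equal to vehicle treated cultures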
Settings: S. cerevisiae cln2 rad14 strain, hits give high values; at 50.0 µM unless noted
Method in brief: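 Yeast carrying cln2 and rad14 alterations (cell cycle control and DNA damage repair) were exposed to compounds. Growth inhibition was measured against vehicle-treated controls.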

Q: With Cc1cccc(NC(=O)C(=O)C(C(=O)c2ccc3ccccc3c2)C2OC(=O)c3ccccc32)c1C (stereo unspecified) as the molecule, how does the growth inhibition read?
A: -59.5% (inactive)

Q: For COc1ccc(C2OC3=C(Nc4cc(C)c(C)cc4N3)C2=O)cc1 (stereo unspecified), which growth inhibition is on record?
A: -1.35% (inactive)

Q: For COc1ccc(OC)c(/C=N\NC(=O)N/N=C/c2cc(OC)ccc2OC)c1, which growth inhibition is on record?
A: -2.05% (inactive)

Q: For COc1cc(O)c2c(=O)cc(-c3ccc(O)cc3O)oc2c1CC=C(C)C, which growth inhibition is on record?
A: 17.7% (inactive)

Q: For COc1cc(NC(C)=O)c2c(c1)SCC(=O)N2, which growth inhibition is on record?
A: 5.2% (inactive)

Q: For CN1N=CSC12C(=O)N(c1ccccc1)C(=O)N2c1ccccc1 (stereo unspecified), which growth inhibition is on record?
A: 20.1% (inactive)

Q: With CN(C)CCl as the molecule, how does the growth inhibition read?
A: -4.1% (inactive)

Q: For CCOC(=O)C1=C(O)C[C@]2(O)C3CC=C(C)[C@@H]4CCO[C@](OC)(C[C@H]2C1)[C@]34C(=O)OC (stereo partly specified), which growth inhibition is on record?
A: 1% (inactive)

Q: With CCC(C)C(NC(=O)C1CSC(C)(C)N1C=O)C(=O)OC1CCCCC1 (stereo unspecified) as the molecule, how does the growth inhibition read?
A: -13.2% (inactive)

Q: Which growth inhibition does the source give for O=C(CCCC1CCCCC1)OC1CCCCC1 here?
A: -8.05% (inactive)

Q: Which growth inhibition does the source give for CCN(CC)CCNC(=O)c1ccc(I)cc1 here?
A: -25.6% (inactive)

Q: For CCCCNC(=O)/C=C/C(=O)NCCCC, which growth inhibition is on record?
A: -36.4% (inactive)

Q: With C[C@H]1CC[C@@H]2O[C@@]23C(=O)OC2OC(C)(C)[C@@H]([C@H]2O)[C@]13C as the molecule, how does the growth inhibition read?
A: -0.35% (inactive)

Q: For CCOC(=O)CC(=O)CC(=O)OCC, which growth inhibition is on record?
A: 6.1% (inactive)

Q: Which growth inhibition does the source give for COC(=O)C(Br)C(Br)c1cc(OC)c(OC)c(OC)c1 (stereo unspecified) here?
A: 40% (inactive)

Q: Which growth inhibition does the source give for Cc1ccc(S(=O)(=O)N(C)c2ccc3c(c2)C(=O)c2ccccc2-3)cc1 here?
A: -44.5% (inactive)
